Test results taken from PubChem BioAssay (NCATS).
Inconclusive results are not listed. Unmarked numbers belong to inactive results. Active and inactive are the calls of the source. The call rests on the fitted dose curve; in most records, active means well fitted cell-killing curve with a large enough effect; inconclusive means small, poorly fitted or top-dose-only effect; inactive means flat fitted curve, though single readings scatter.

assay: Cellular viability qHTS for adrenocortical cancer (ACC) cell line SW-13 (AID 1963989); conditions: SW-13 ACC cells viability, CellTiter-Glo, 48 h; activity (max response): active compounds read low;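 further: cells grown in serum-free medium with ITS supplement; on the % scale 0 is the no-effect control and ±100 the full control effect; nearly all actives have a fitted effect of over 65% in size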
In short: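 Viability was read as CellTiter-Glo luminescence after 48 h compound treatment (up to 46 uM final) of SW-13 cells grown serum-free; titration curves were fit with a four-parameter logistic model to give IC50 and efficacy.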

SMILES	activity (max response) [%]
CC(Oc1c(Cl)cccc1Cl)C1=NCCN1 (stereo not given)	12.6
CN1C(CSCC(F)(F)F)Nc2cc(Cl)c(S(N)(=O)=O)cc2S1(=O)=O (stereo not given)	-6.86
CO/N=C1\CN(c2nc3c(cc2F)c(=O)c(C(=O)O)cn3C2CC2)CC1CN (stereo not given)	-3.25
C=CC[N+]1([C@H]2C[C@H]3[C@@H]4CC[C@H]5C[C@H](OC(C)=O)[C@@H](N6CCCCC6)C[C@]5(C)[C@H]4CC[C@]3(C)[C@H]2OC(=O)CC)CCCCC1	-4.47

assay: Cellular viability qHTS for adrenocortical cancer (ACC) cell line NCI-H295R (AID 1963990); conditions: CellTiter-Glo ATP luminescence, 48 h; series mostly up to 46.1 µM; activity change, negative = viability loss: at the top concentration; further: nearly all actives have a fitted effect of over 60% in size; further: potency means the concentration at half of the fitted maximal effect;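 on activity change, negative = viability loss: 0% = DMSO only wells and -100% = full killing with cytotoxic reference compound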
In short: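 CellTiter-Glo ATP luminescence, read 48 h after compound addition, measured viability of NCI-H295R adrenocortical cells grown serum-free with ITS. Final concentrations spanned up to 46 uM. Data normalized to DMSO and doxorubicin, fitted for IC50 and maximal response.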

SMILES	activity change, negative = viability loss [%]	Potency
C[C@@]12CCC[C@H]1[C@@H]1CC[C@H]3C[C@@H](O)CC[C@]3(C)[C@H]1CC2	-21.5	
O=C(CCNC(=O)c1ccc(OC(F)(F)F)cc1)N[C@@H]1CCCc2ccccc21	-14.1	
CCOC(=O)c1ccc(O)cc1	-4.81	
N[C@@H](CCC(=O)O)C(=O)N[C@@H](Cc1c[nH]c2ccccc12)C(=O)O	-1.23	
O=C(Nc1ccc2c(c1)CCN(Cc1ncn[nH]1)C2)c1ccccc1-c1ccc(C(F)(F)F)cc1	-4.87	
COc1ccc(C(=O)N2CCN(C(=O)/C=C/c3ccc(Br)cc3)CC2)cc1	-5.09	
Nc1ccc2cc3ccc(N)cc3nc2c1		2590 nM (active)
Cc1c(CN2CCN(C(=O)[C@H](C)O)CC2)sc2c(N3CCOCC3)nc(-c3cnc(N)nc3)nc12		398 nM (active)
O=C(CCCCCCCCC#CI)Oc1ccccc1		13000 nM (active)
COc1cc2c(cc1OC)CN(C(=O)[C@H](C)N[C@@H](CCc1ccccc1)C(=O)O)[C@H](C(=O)O)C2	-6.3	
Cn1c(-c2ccccc2C(F)(F)F)nnc1C12CCC(c3noc(C4CC(F)(F)C4)n3)(CC1)CC2	-14.5	
